# The list is not random: actives were taken first. Their share in the collection is about 19%.
# DT40 TDP1 CPT = qHTS for Inhibitors of human tyrosyl-DNA phosphodiesterase 1 (TDP1): qHTS in cells in presence of CPT; 420,000 compounds, 12% hits; Potency, µM (doses to about 46.2 µM), inactives show top-dose activity change, negative = growth inhibition, usual class: inhibitors; chicken DT40 Tdp1-/-;hTDP1 cells + 20 nM CPT, ATP luminescence, 48 h; AID 686979, 2013; note: nearly all actives have a fitted effect of over 55% in size
#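 Chicken DT40 Tdp1-/- cells stably complemented with human TDP1 were seeded at 400 cells/well in medium containing 20 nM camptothecin, exposed to pin-transferred compounds, and grown at 37 °C for at least 48 hr. Viability was read as ATP luminescence.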
# TDP1 cell noCPT = qHTS for Inhibitors of human tyrosyl-DNA phosphodiesterase 1 (TDP1): qHTS in cells in absence of CPT; DT40 Tdp1-/- hTDP1 cells, no CPT, ATP luminescence, 48 h; Potency, µM (highest dose often 46.2 µM), without a hit: at the highest dose activity change, negative = growth inhibition, usual class: inhibitors; 420,000 compounds, 15% hits; note: nearly all actives have a fitted effect of over 55% in size
#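 A cellular qHTS used chicken DT40 cells lacking endogenous Tdp1 but carrying stably transfected human TDP1. Compounds were applied without camptothecin, and cell growth kinetics were judged by ATP-dependent luminescence after ≥48 hr.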
# TDP1 block = qHTS Assay for Inhibitors of Tyrosyl-DNA Phosphodiesterase (TDP1); Tyrosyl-DNA phosphodiesterase 1 (Homo sapiens), Q9NUW8; recombinant TDP1, AlphaScreen DNA substrate cleavage; Potency, µM (highest dose often 130 µM), inactives show top-dose activity change, negative = inhibition, hits mostly inhibitors; 350,000 compounds, 0.28% hits; AID 485290, 2010; note: nearly all actives have a fitted effect of over 40% in size
#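 Recombinant E. coli-expressed Tdp1 (1 nM) preincubated with compound 15 min at RT, then 5'-biotin/3'-phosphotyrosine-FITC DNA substrate (15 nM) added for 5 min. AlphaScreen beads (10 ug/ml) added, 10 min RT; tyrosine-FITC cleavage read as signal loss.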
# RORgamma inh = qHTS for inhibitors of ROR gamma transcriptional activity; Nuclear receptor ROR-gamma (Mus musculus), P51450; Drosophila S2 Gal4-RORgamma UAS-luciferase reporter, 20 h; Potency, µM (titrated, usually from 53.6 µM), for inactives: at the highest dose activity change, negative = inhibition, actives largely listed as inhibitors; 310,000 compounds, 5.4% hits; note: nearly all actives have a fitted effect of over 60% in size
# Target sequence (P51450 whole entry, looked up, the tested form may be a part): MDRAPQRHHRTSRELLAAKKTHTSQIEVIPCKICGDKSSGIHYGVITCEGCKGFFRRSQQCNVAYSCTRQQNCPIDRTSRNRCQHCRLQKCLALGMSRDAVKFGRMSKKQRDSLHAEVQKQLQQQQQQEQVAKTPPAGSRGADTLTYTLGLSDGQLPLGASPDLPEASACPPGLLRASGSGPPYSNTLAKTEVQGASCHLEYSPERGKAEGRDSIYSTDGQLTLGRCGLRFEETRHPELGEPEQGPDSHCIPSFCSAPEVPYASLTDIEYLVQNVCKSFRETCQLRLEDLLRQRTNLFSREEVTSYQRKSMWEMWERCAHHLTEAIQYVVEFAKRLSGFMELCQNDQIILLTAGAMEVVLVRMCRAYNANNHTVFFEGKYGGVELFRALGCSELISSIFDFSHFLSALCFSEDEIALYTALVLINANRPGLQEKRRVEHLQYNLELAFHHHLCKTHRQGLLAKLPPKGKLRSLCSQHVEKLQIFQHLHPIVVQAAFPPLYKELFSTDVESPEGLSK
#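 ROR gamma transcriptional activity was tracked as Gal4-UAS luciferase output in stably transfected Drosophila Schneider cells, with compound added 1 hr before 700 uM copper sulfate induction and a 20 hr ambient-temperature incubation.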
# Gal4-VP16 FLuc = VP16 counterscreen qHTS for inhibitors of ROR gamma transcriptional activity | AID 2546, 2010 | Drosophila S2 Gal4-VP16 UAS-luciferase, luminescence, 20 h | Potency, µM (doses to about 53.6 µM), for the others: at the highest dose activity, negative = inhibition, usual class: inhibitors | 310,000 compounds, 3.5% hits;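 note: Gal4-VP16 expression switched on by copper sulfate through the metallothionein promoter; nearly all actives have a fitted effect of over 50% in size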
# Starred values were filed as active, the others as inactive; ? = inconclusive; · = no result given; [ ] = dose if it differs, or a comment. Calls come from the whole dose curve; as a rule, active = well fitted curve in the direction sought with a large enough effect; inconclusive = small, poorly fitted or top-dose-only effect, or another doubt; inactive = no such curve, though single readings can be large; an effect the other way counts as inactive or inconclusive. % is set by controls: 0 for no effect and ±100 for the full control effect; potency is the fitted concentration of half-maximal effect.
SMILES,DT40 TDP1 CPT,TDP1 cell noCPT,TDP1 block,RORgamma inh,Gal4-VP16 FLuc
COc1ccccc1N1CCN(C(=O)c2onc(C)c2Cl)CC1,?,?,·,-18%,5%
Cc1c(C(=O)N2CCCC2)c(S(=O)(=O)Nc2ccccc2Cl)c(C)n1C,2%,17%,3%,-4%,-2%
COc1ccc(C(=O)NCCn2cc(SCc3c(F)cccc3Cl)c3ccccc32)cc1,?,?,7%,·,·
Cc1ccc(C)c(Sc2ccc(NC(=O)CCN3C(=O)NC4(CCCC4)C3=O)cc2)c1,?,?,-7%,·,·
Cc1ccc(NC(=O)Cn2c(=O)oc3cc(S(=O)(=O)N4CCCCC4)ccc32)c(Cl)c1,?,12µM*,2%,·,·
COc1ccc(OC)c(NC(=O)c2cccc(Cn3cc(Br)c([N+](=O)[O-])n3)c2)c1,?,?,7%,?,-11%
O=C(Nc1ccc(-n2ccc(C(F)(F)F)n2)cc1)c1cccs1,?,-9%,0%,44%,-18%
CC(=O)NC(c1cccc(F)c1)c1nc(-c2cccc(C(C)C)c2)cs1 (centres undefined),26µM*,21µM*,·,·,·
S=c1[nH]nc(-c2ccc(Cl)cc2)n1CCCN1CCOCC1,-2%,5%,5%,10µM*,-3%
CC1(C)CC(N=C2C([N+](=O)[O-])=CC=C3C2=NC2(CCCCC2)N3O)CC(C)(C)N1,6%,0%,·,-34%,-17%
Cc1cccc(C)c1-n1nnnc1C1c2ccccc2C(=O)N1CCOc1ccccc1 (centres undefined),-7%,?,·,·,·
CCn1c2c(c(=O)n3ncc(C(=O)Nc4ccc(F)cc4Cl)c13)CN(Cc1ccc(OC)cc1)CC2,?,23µM*,1%,·,·
CCOc1cc(/C=N/N=C(N)N)ccc1OCc1ccc(Cl)cc1,15µM*,16µM*,-3%,?,8.9µM*
Cc1nc(C(=O)NCCO)cc2c1[nH]c1ccccc12,9%,-6%,·,14%,-6%
CC(=O)OC1(C(C)=O)CCC2C3CC(C(F)(F)F)C4=CC(=O)CCC4(C)C3CCC21C (centres undefined),?,13µM*,·,·,·
O=C(N/N=C/c1cccc([N+](=O)[O-])c1)c1cc2c(ccc3ccccc32)o1,-28%,?,?,1%,-3%
O=C(NCCS(=O)(=O)c1ccc(Br)cc1)c1c(F)cccc1F,-23%,15%,0%,26%,-9%
Cc1ccc(S(=O)(=O)NNC(=O)c2snnc2C)cc1,-22%,0%,6%,-32%,-8%
Oc1ccc(C[C@H]2CNC(=S)N2CCc2cc(C(F)(F)F)cc(C(F)(F)F)c2)cc1,-19%,?,4%,18µM*,-11%
CCC[C@@H](CN1CCC[C@H]1CN1C(N)=NC[C@H]1CC(C)C)N1C[C@@H]([C@H](C)CC)N(CCCC2CCCC2)C1=N,21µM*,16µM*,-7%,·,·
Cc1cc(C)cc(NC(=O)Cn2c(=O)oc3cc(S(=O)(=O)N4CCCC4)ccc32)c1,?,21µM*,3%,·,·
Cc1ccc2cc(CN(Cc3cccs3)Cc3nnnn3CC3CCCO3)c(=O)[nH]c2c1C (centres undefined),?,18µM*,2%,?,-3%
CC1(C)CN(C2CCCCC2)C(=O)[C@H]1CC(=O)Nc1ccc(Br)cc1,?,18µM*,·,·,·
NC(Cc1cnc[nH]1)c1csc(Nc2ccc(C(F)(F)F)cn2)n1 (centres undefined),-21%,-26%,·,·,·
Cc1ccccc1-n1c(SCc2cccc(F)c2)nc2[nH]ncc2c1=O,?,?,6%,12%,-12%
CC(NC(=O)COC(=O)CCc1ccccc1)c1ccccc1 (centres undefined),5%,1%,5%,-10%,-10%
COc1cccc(C(=O)NCCSc2c(-c3ccc(F)cc3)[nH]c3ccccc23)c1OC,16µM*,13µM*,9%,·,·
CC(O)(c1ccc(F)c(F)c1)c1nc(-c2cccc(C(F)(F)F)c2)cs1 (centres undefined),18µM*,?,·,·,·
COc1ccc(CCn2c(=N)c(C(=O)NCc3ccco3)cc3c(=O)n4ccccc4nc32)cc1,?,23µM*,-8%,6%,-11%
COc1ccc(NC(=O)c2c(-c3ccccc3)c(-c3ccccc3)nn(C)c2=O)cc1OC,?,?,-2%,·,·

# Screening results deposited in PubChem BioAssay by National Center for Advancing Translational Sciences (NCATS).
